This is an account of results in PubChem BioAssay AID1259343 (VanderVen Lab, College of Veterinary Medicine, Cornell …, 2017).

Screen size: about 6,200 compounds; about 2,900 (47%) were called active. The set was probably picked from earlier hits. The list shows a part of the results. Values without a mark were called inactive. Rule as the data show it: active = inhibition above about 50%; inactive = the rest.

A short description of the assay: Mycobacterium tuberculosis growth inhibition, primary screen (AID 1259343). To be noted: inhibition: at 10 µM, hits give high values; outcome: 10 uM.
What is called inhibition is the change of the read-out against control, counted positive when it falls. Take `Cn1cc(-c2nn(-c3ccccc3)cc2C=NNC(N)=S)c2ccccc21`: the inhibition was 16.3%.

Turning to `CCOc1ccc(-c2n[nH]c(=S)o2)cc1`, the inhibition is 48.7%. For the compound `COc1ccccc1N1CCN(Cn2nc(C3COc4ccccc4O3)oc2=S)CC1` (centres undefined), the inhibition is 49.9%. With `NC(=O)c1csc(CNc2ccc(F)cc2)c1`, the inhibition was 68.7% (active). The result for `COc1ccc2nc(C(=O)NCC(C)c3ccccc3)ccc2c1` (centres undefined) reads 52.4% (active); that for `O=S(=O)(Nc1ccc(Br)cc1)c1ccc(F)cc1`, 36.6%; that for `COc1ccc(-c2noc(Cn3ccc4cccnc43)n2)cc1`, 81.3% (active). As for `O=C(Nc1ccc(Oc2ccccc2F)cc1)C1CCN(C(=O)C2CC23CCC3)CC1` (centres undefined), the figure is 91.3% (active); as for `Nc1ccc(F)cc1-c1nc(CCOc2ccccc2)no1`, 74.1% (active); as for `CCN=c1scc(-c2ccc3c(c2)OCCO3)n1N=Cc1cc(C)ccc1C`, 87.5% (active). Regarding `CCOc1ccc(OCCCOc2ccc([N+](=O)[O-])cc2)cc1`, the inhibition is 23%. The result for `CC(C)SCC(=O)Nc1cnc2ccccc2c1` reads 92.9% (active); that for `Oc1c(C(c2ccc(C(F)(F)F)cc2)N2CCOCC2)ccc2cccnc12` (centres undefined), 104% (active); that for `c1ccc(-n2nnnc2SCCNc2nc3ccccc3[nH]2)cc1`, 42.9%. `Cc1ccc(C(=O)OC(C)CN2CCN(C)CC2)cc1` (centres undefined): the inhibition was -10.1%. As for `O=[N+]([O-])c1ccc(O)c2ncccc12`, the figure is 102% (active); as for `Cc1nc(SCC(=O)C23CC4CC(CC(C4)C2)C3)nc(C)c1C`, 45%; as for `CN(Cc1nc(Cc2ccccc2Cl)no1)C1CCCCC1`, 65.6% (active). As for `CC(=O)Nc1ccc(C(=O)NC2CCC3CCCCC3C2)cc1` (centres undefined), the figure is -37.5%; as for `Cc1ccc(OCC(O)Cn2nnc3ccccc3c2=O)cc1` (centres undefined), 35%; as for `N#CSc1ccc(NS(=O)(=O)c2ccc(Cl)cc2)c(Cl)c1`, 79.8% (active). For `O=C(NCC1CCCCN1)c1cc(OCC(F)(F)F)ccc1OCC(F)(F)F` (centres undefined), the inhibition is 84.3% (active). For `N#Cc1ccc(-c2ccc(OCC(=O)c3ccc4c(c3)CC(=O)N4)cc2)cc1`, the inhibition is 39.1%. As for `CCOC(=O)c1c(C)[nH]c(C(=O)OCC(=O)C23CC4CC(CC(C4)C2)C3)c1C`, the figure is -59.8%; as for `CCCc1cc(=O)oc2cc(OC(C)C)c(Cl)cc12`, 23.5%; as for `CCCCCCC(=O)NN=Cc1ccc([N+](=O)[O-])cc1`, 77.5% (active). With `Clc1ccc(Cn2ncc3c(N4CCCC4)ncnc32)cc1`, the inhibition was 65.3% (active). With `N#Cc1c(F)cccc1N1CCN(c2ccccc2O)CC1`, the inhibition is -21.1%. The result for `N#Cc1ccc(CNc2ccccc2Br)cc1` reads 49.2%. The result for `Clc1ccc(-c2nnc(CSc3nncs3)o2)cc1` reads 97.2% (active); that for `CCCCSc1n[nH]c(=S)s1`, -27%.

Take `Cn1ncc2c(N3CCC(OCc4cccnc4)CC3)nc(C(C)(C)C)nc21`: the inhibition is 85.9% (active). `O=C(CSc1nc2ccccc2s1)NCCN1C(=O)SC(=Cc2ccc3c(c2)OCO3)C1=O`: the inhibition was 4.39%. For `Fc1ccc(-c2nc3c(NCc4ccccc4)nccc3[nH]2)cc1F`, the inhibition was 35.1%. Consider `COc1ccccc1OCCCOc1ccc(C)cc1Br`, for which the inhibition was 34.8%.

In the case of `Cc1ccc(NC2=C(Cl)C(=O)N(CC(C)C)C2=O)cc1`, the inhibition is 73.8% (active). As for `CC(C)(C)c1ccc(CC2CCN(C(=O)CCCl)CC2)cc1`, the figure is 82% (active).

On to `COc1cc(C(=O)NCC(=O)Nc2nc3c(ccc4ccccc43)s2)cc(OC)c1OC`, for which the inhibition was 88.5% (active). For `Fc1ccccc1CON=C1CCN(c2ncccn2)CC1`, the inhibition was 83.5% (active). Take `O=C(NS(=O)(=O)c1ccc(Cl)s1)c1sc2cc(Cl)ccc2c1Cl`: the inhibition is 77.9% (active). Turning to `CC1(C)CC(=O)CC(=NNC(=S)NC2CCCCC2)C1`, the inhibition is 34.4%. Consider `Fc1ccc(CN2CCN(c3cc(Oc4ccc(F)cc4Cl)ncn3)CC2)cc1`, for which the inhibition was 39.7%.

For `CC(C)OCCCNc1ncnc2c1c(-c1ccccc1)cn2-c1ccccc1`, the inhibition is 101% (active).

Regarding `CCOc1ccc(C(=O)Nc2cc(C)nn2-c2nc(C)c(C)c(=O)[nH]2)cc1OCC`, the inhibition is 98.7% (active). Consider `O=C(NS(=O)(=O)c1ccc(Br)s1)c1ccc(Cl)cc1Cl`, for which the inhibition was 82.9% (active). On to `FC(F)(F)c1cc(-c2ccco2)nc2c1cnn2Cc1cccnc1`, for which the inhibition was 37%. As for `CCC(C)(C)NS(=O)(=O)c1ccc(Cl)c(Cl)c1`, the inhibition is 82.7% (active). `Nc1nc(-c2cccs2)cs1`: the inhibition was 76% (active). In the case of `Oc1ccc(Nc2nc(N3CCCC3)c3ccccc3n2)cc1`, the inhibition is 83.1% (active). Regarding `O=C(O)/C=C/C=C/c1ccccc1`, the inhibition was 38.2%.

Turning to `O=C(NCc1ccc(OCC2CC2)nc1)c1cccc2cn[nH]c12`, the inhibition is 79.9% (active). As for `CCC(C)[C@H]1O[C@]2(CC[C@@H]1C)C[C@@H]1C[C@@H](C/C=C(\C)[C@@H](OC3C[C@H](OC)C(O[C@H]4C[C@H](OC)[C@@H](O)[C@H](C)O4)[C@H](C)O3)[C@@H](C)/C=C/C=C3\CO[C@@H]4[C@H](O)C(C)=C[C@@H](C(=O)O1)[C@]34O)O2` (some centres undefined), the inhibition was 67.3% (active).

Turning to `C=CCn1c(-c2ccc(Cl)cc2Cl)csc1=Nc1cccc(O)c1`, the inhibition was -10.5%.

As to `CC1CC1C(=O)Nc1ccccc1N1CCc2ccccc2C1` (centres undefined), the inhibition is 81.4% (active). The result for `c1cnc(NCc2cccnc2N2CCc3ccccc3C2)nc1` reads 36.6%; that for `COC(=O)c1sc2c(c1N)CCC(C(C)(C)C)C2` (centres undefined), 29.1%; that for `Cc1cc(C)c2sc(NCC(C)C)nc2c1`, 13.6%. As for `Cc1cc(C)n2c(NCc3ccccc3)c(-c3ccc(Cl)cc3)nc2c1`, the figure is 51.4% (active); as for `CCC(=O)c1ccc(OCc2cc(-c3ccccc3)on2)cc1`, 92.5% (active). As for `CC1(C)C2CC=C(C=NNC(=O)NC3CCCCC3)C1C2` (centres undefined), the figure is -4.24%.

As for `O=C(NCCNc1cccc(C(F)(F)F)n1)c1ccc(O)cc1`, the inhibition is 73.2% (active).

As for `O=S(=O)(Nc1nc2ccccc2nc1Nc1ccccc1)c1ccc(Br)s1`, the inhibition is 80.6% (active). As to `COc1ccc(Br)cc1S(=O)(=O)Oc1ccc2ccccc2c1`, the inhibition was 95.9% (active). As for `Oc1ccc(C2=CCN(c3ncnc4ccccc34)CC2)cc1`, the figure is 15.6%. On to `CC(C)(C)c1cc2nc(C(=O)O)cc(-c3ccccc3Cl)n2n1`, for which the inhibition is 58.8% (active). For `O=C(COc1ccc2oc3c(c2c1)CCCC3)NCc1cccnc1`, the inhibition is -6.78%. The result for `CC(C)N1C(=O)C(=NN2C(=O)CSC2=S)c2ccccc21` reads -42.2%; that for `CN(C)S(=O)(=O)Oc1ccc(C(=O)c2ccccc2)cc1`, 51.1% (active); that for `Cc1cccc(-c2nc(C)c(Cc3ccccc3)c(N3CCNCC3)n2)c1`, 101% (active). The result for `CN(C)C(=O)CSc1nnc(-c2ccc(Cl)cc2)n1C` reads 0.36%; that for `CCOc1ccccc1-n1nnc(C(=O)Nc2ccc(C(C)=O)cc2)c1C`, 70% (active). Consider `CCOc1ccc(N2C(=O)C3N=NN(Cc4cc(C(=O)OC)ccc4OC)C3C2=O)cc1` (centres undefined), for which the inhibition was -31.4%. Regarding `CC(C)(C)N=C1NN=C(c2ccc3ccccc3c2)CS1`, the inhibition was 9.77%. For the compound `Brc1cc(CNC2C3CCCC2CN(C2CC2)C3)cs1` (centres undefined), the inhibition is 23.7%. The result for `Cc1csc(C(C#N)C(=O)CSc2nnc(NC3CC3)s2)n1` (centres undefined) reads 28.8%; that for `COc1ccc(C2NC(=O)NC(C)=C2C(=O)OCc2ccccc2)c(OC)c1` (centres undefined), -11.8%; that for `CC(=NNC(N)=S)C1=CC(C)(C)CCC1`, 90.9% (active). As for `CC1(C(=O)NCc2cccc3ccccc23)CCN1CCCc1ccccc1` (centres undefined), the figure is 32.3%; as for `Cc1cccc2sc(N(Cc3ccccc3)C(=O)c3ccno3)nc12`, 35.8%; as for `CN(Cc1cnc2ccccn12)C(=O)c1cc(COc2cncc(Cl)c2)on1`, 62.9% (active). The result for `O=C(Nn1cc([N+](=O)[O-])cn1)c1cccc(COc2ccc(Br)cc2)c1` reads 78.8% (active). Consider `O=C(Cn1ccc(=O)[nH]c1=O)NNc1ccc(Cl)c(Cl)c1`, for which the inhibition was 97.2% (active). The result for `CC1CCC(NC(=O)c2sccc2-n2cccc2)CC1` (centres undefined) reads 87.7% (active); that for `CCCc1cc(N2CC(C)CC(C)C2)n2nc3nc(C)cc(C)c3c2n1` (centres undefined), -1.46%; that for `CN(C)C=Nc1nc(-c2ccccc2)c(-c2ccccc2)s1`, 15.9%. As for `Cc1ccnc(N2CCN(c3ncnc4scc(-c5ccc(F)cc5)c34)CC2)c1`, the figure is 3.93%; as for `O=C(NC(=S)NC1C2CC3CC(C2)CC1C3)c1cccs1` (centres undefined), 56.9% (active). The result for `C=CCN1C(=O)NC(=O)/C(=C/c2ccc(OCc3ccccc3F)cc2)C1=O` reads 37.1%. Turning to `Cc1ccc(C2CC2C(=O)Nc2nc(C)c(SCC#N)s2)s1` (centres undefined), the inhibition is 39.7%.

As for `COc1ccc(-c2cc(Nc3ccc(NC(=O)OC(C)(C)C)cc3)ncn2)cc1`, the inhibition is 4.04%.

Consider `N#Cc1ccc(CON=Cc2ccccc2OC(F)F)cc1`, for which the inhibition is 52.2% (active). As for `CCOC(C)C(=O)Nc1nc2c(s1)CC(c1ccccc1)CC2` (centres undefined), the inhibition was 35.4%.

On to `Cc1ccc(-c2ccc(SCC(N)=O)nn2)cc1C`, for which the inhibition was 37.8%. As to `Nc1nccnc1C(=O)Nc1ccc(SC2CCCC2)cc1`, the inhibition is 80% (active). As to `Cc1cc(Cl)ccc1OC(C)c1nnc(SCCC2CCCCC2)o1` (centres undefined), the inhibition is 10.5%.

As for `CSc1nc2ccc(N=Cc3c[nH]c4ccccc34)cc2s1`, the inhibition is 95.1% (active).

With `COc1ccc(F)cc1CN1CCN(c2ncnc3sc4c(c23)CCCC4)CC1`, the inhibition was 60% (active). As for `Fc1ccccc1-c1cnnc(NCCc2cccc(Cl)c2)n1`, the figure is 37.3%; as for `CC1CCC(NC(=O)CSc2nnc(C(C)C)o2)CC1` (centres undefined), 32.9%.
